Assay outcomes: PubChem, several laboratories
TNAP act DEA – human TNAP activation, intermediate phosphate acceptor; P05186; purified TNAP, CDP-star luminescence, 100 mM DEA, 30 min; stronger effect = higher value; scale: 0 levamisole-inhibited, 1 vehicle-only enzyme; 64,000 tested, under 10 active; activation factor at 20 µM;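 active means activation factor of at least 2 at 20 µM, relative to controls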
Target sequence (P05186 whole entry, looked up): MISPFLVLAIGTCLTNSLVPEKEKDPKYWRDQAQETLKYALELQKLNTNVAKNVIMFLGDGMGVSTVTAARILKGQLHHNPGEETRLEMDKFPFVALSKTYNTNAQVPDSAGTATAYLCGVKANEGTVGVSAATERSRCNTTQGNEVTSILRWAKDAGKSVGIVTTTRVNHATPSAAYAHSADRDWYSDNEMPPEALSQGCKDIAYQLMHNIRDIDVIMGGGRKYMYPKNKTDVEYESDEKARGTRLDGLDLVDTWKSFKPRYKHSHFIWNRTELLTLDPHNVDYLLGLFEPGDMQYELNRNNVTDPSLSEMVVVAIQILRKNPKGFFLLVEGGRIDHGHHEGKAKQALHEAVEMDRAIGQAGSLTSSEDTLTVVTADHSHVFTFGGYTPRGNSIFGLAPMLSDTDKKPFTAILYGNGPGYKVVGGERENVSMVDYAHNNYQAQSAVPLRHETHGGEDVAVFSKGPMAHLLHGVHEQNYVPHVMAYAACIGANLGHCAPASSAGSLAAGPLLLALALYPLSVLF
PLAP act – activators of human placental alkaline phosphatase | purified PLAP enzyme, luminescent substrate read-out; stronger effect = higher value | activation fold at 20 µM | AID 696 | P05187 | actives 1.2% (n = 96,000); in the data active means activation fold above about 2
hDAT+cocaine – modulates human dopamine transporter uptake under cocaine; B-score at 10 µM; actives 1.3% (n = 110,000); AID 449768; Q01959; LLC-PK1 hDAT cells, [14C]-dopamine uptake with cocaine IC80; actives deviate in either direction;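 active means Z score or B-score, a plate-position-corrected score, falls beyond the plate's 99.7% confidence bounds, in either direction; inactive means both scores lie inside the 99.7% bounds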
HePTP inhibitor – blocks human HePTP tyrosine phosphatase; AID 521; inhibition, % at 20 µM; P35236; recombinant HePTP phosphatase activity, OD absorbance; actives 0.64% (n = 110,000); in the data active means inhibition above about 50%
Candida biofilm – kills Candida albicans biofilms; C. albicans biofilm + clotrimazole, Alamar Blue; inhibition, % at 6 µM; actives 0.14% (n = 85,000); AID 834;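 active means inhibition above 20%; inactive means inhibition below 20%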;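 further: preformed 24 hr biofilms exposed to compound for 48 hr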
D1 mod – D1 dopamine receptor (human) allosteric modulation | HEK293 D1, CRE-luciferase, dopamine EC30 potentiation; actives deviate in either direction | P21728 | B-score at 10 µM | actives 5.9% (n = 58,000) | AID 641;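 active means luminescence count or its row- and column-corrected plate score outside the 99.7% band of the plate's sample wells, on either side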
A number is an active result. The full list was thinned out, with hits kept by preference.

For Clc1ccc(N2CCN(c3ncnc4c3oc3ccccc34)CC2)cc1 the results were TNAP act DEA inactive, PLAP act inactive, hDAT+cocaine inactive, HePTP inhibitor inactive, Candida biofilm inactive and D1 mod inactive.
For COc1cccc(C(=O)N(CN2CCCC2=O)c2cccc(Cl)c2)c1 the results were TNAP act DEA inactive, PLAP act inactive, hDAT+cocaine inactive and HePTP inhibitor inactive.
Screening N#Cc1c(N2CCOCC2)nc(N2CCCCC2)c2c1CCN(C1CCCCC1)C2 returned TNAP act DEA inactive, PLAP act 2, hDAT+cocaine inactive, HePTP inhibitor inactive, Candida biofilm inactive and D1 mod inactive.
COC(=O)CCC(=O)OC1(C)C(=O)C=C2C=C(C3CC3)N(Cc3ccccc3)C=C2C1=O (stereo not drawn) was read as hDAT+cocaine -2.3.
CCOc1ccc(N(CC(=O)N2CCN(c3ccccc3)CC2)S(=O)(=O)c2ccccc2)cc1 was read as HePTP inhibitor inactive.
For COc1ccc(NC(=O)CN2C(=O)c3ccccc3C2=O)cc1O the results were HePTP inhibitor inactive.
`COc1cc(C(=O)N/C(=C/c2cccc([N+](=O)[O-])c2)C(=O)NCC(=O)O)cc(OC)c1OC` gave HePTP inhibitor inactive.
For CC(=O)NC(C)C(c1cccs1)N1CCN(c2ccccc2)CC1 (stereo not drawn) the results were TNAP act DEA inactive, PLAP act inactive, hDAT+cocaine inactive, HePTP inhibitor inactive, Candida biofilm inactive and D1 mod -0.95.
Screening CC(Sc1nnnn1C)C(=O)Nc1ccc(N2CCOCC2)cc1 (stereo not drawn) returned TNAP act DEA inactive, PLAP act inactive, hDAT+cocaine -7.77, HePTP inhibitor inactive and Candida biofilm inactive.
Screening COc1cc(/C=N/NC(=O)COc2ccc(Cl)cc2)ccc1OS(=O)(=O)c1ccc(C)cc1 returned PLAP act inactive and hDAT+cocaine -8.3.
Screening NC(=O)c1ccsc1NC(=O)CSc1ccccc1F returned TNAP act DEA inactive, PLAP act inactive, hDAT+cocaine inactive, HePTP inhibitor inactive, Candida biofilm inactive and D1 mod -3.45.
For Cc1ccc(OCC(=O)NNC(=O)C2CCN(c3ncccn3)CC2)cc1 the results were PLAP act 2 and hDAT+cocaine inactive.
Screening CN=C(c1ccco1)n1c(=S)nc(-c2ccco2)n(C)c1=S returned TNAP act DEA inactive, PLAP act 2.7, hDAT+cocaine inactive, HePTP inhibitor inactive and Candida biofilm inactive.
For COc1ccc(C2=C/C(=C\c3cc([N+](=O)[O-])ccc3Cl)C(=O)O2)cc1 the results were HePTP inhibitor inactive.
Screening COc1ccc(C(O)(C(=O)NCCCCOc2ccccc2)c2ccc(OC)cc2)cc1 returned HePTP inhibitor inactive.
COc1cc2c(cc1NC(=O)COc1ccc3ccccc3c1)oc1ccccc12 was read as PLAP act inactive and hDAT+cocaine -7.8.
For CC1(C)Cc2c(c(N3CCOCC3)nc3sc4c(NCc5ccco5)nnnc4c23)CS1 the results were TNAP act DEA inactive, PLAP act inactive, hDAT+cocaine inactive, HePTP inhibitor inactive and Candida biofilm 24.
`Cc1ccc(C)c(N2CCN(C(=O)Cc3cn(C)c4ccccc34)CC2)c1` gave PLAP act inactive, hDAT+cocaine inactive and Candida biofilm inactive.
For CCCCN1C2=NCCCN2c2cc(C)c(C)cc21 the results were TNAP act DEA inactive, PLAP act inactive, HePTP inhibitor inactive and D1 mod -3.4.
For CCn1c(SCC(=O)Nc2nc(-c3ccc(C)cc3)cs2)nnc1-c1ccccc1 the results were PLAP act inactive, hDAT+cocaine inactive and Candida biofilm inactive.
CCOC(=O)c1c(N/C=C(\C=O)c2nc3cc(Cl)ccc3o2)sc2c1CCCC2 was read as HePTP inhibitor inactive.
O=C(CCC1CCCC1)Nc1c(F)c(F)c(F)c(F)c1F was read as HePTP inhibitor inactive.
CCN(CC(=O)Nc1ccc2c(c1)CCC2)Cc1nc2ccccc2c(=O)[nH]1 was read as TNAP act DEA inactive, PLAP act 2.6, hDAT+cocaine inactive, HePTP inhibitor inactive and Candida biofilm inactive.
`CC(C)N=C(NC#N)SCC(=O)NC(C)(C)C` gave TNAP act DEA inactive, PLAP act inactive, hDAT+cocaine inactive, HePTP inhibitor inactive, Candida biofilm inactive and D1 mod inactive.
